Our source for the growth inhibition values is PubChem BioAssay (NCI).

A short description of test [1]: NCI Yeast Anticancer Drug Screen. Data for the rad50 strain (AID 155).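 Also: 0% = growth of vehicle-only cultures of the same strain.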 The settings on record: S. cerevisiae rad50 strain growth inhibition, stronger effect = higher value. The method, boiled down: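 Compounds were tested on a yeast strain with an engineered DNA damage repair alteration; the reported value is growth inhibition normalised to vehicle treatment.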
Test [2] can be described thus: NCI Yeast Anticancer Drug Screen. Data for the mec2-1 strain (AID 157). The settings on record: S. cerevisiae mec2-1 strain, stronger effect = higher value. The method, boiled down:
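Test agents were screened against the mec2-1 yeast strain, with defined DNA repair or cell cycle alteration. Growth was scored as inhibition against vehicle-only controls.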

Test [3] can be described thus: NCI Yeast Anticancer Drug Screen. Data for the sgs1 mgt1 strain (AID 161).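 Also: 0% = growth of cultures given vehicle only.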 The settings on record: S. cerevisiae sgs1 mgt1 strain, stronger effect = higher value. The gist of the method: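 Test agents were incubated with a DNA-repair-mutant yeast strain. Growth was then read and compared against vehicle-treated controls.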
Test [4] in a line: NCI Yeast Anticancer Drug Screen. Data for the cln2 rad14 strain (AID 165).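 Also: 0% = growth equal to vehicle treated cultures.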 The settings on record: S. cerevisiae cln2 rad14 strain, stronger effect = higher value. The gist of the method: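 Growth of compound-exposed yeast (cln2 rad14 genotype) measured and expressed as inhibition relative to vehicle.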
Test [5] can be described thus: NCI Yeast Anticancer Drug Screen. Data for the bub3 strain (AID 167). To be noted: S. cerevisiae bub3 mutant strain, stronger effect = higher value. The gist of the method:
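Growth of a checkpoint-deficient yeast mutant is measured after compound exposure. Values represent inhibition relative to vehicle.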

Test [6] is described as follows: NCI Yeast Anticancer Drug Screen. Data for the mlh1 rad18 strain (AID 175). The settings on record: S. cerevisiae mlh1 rad18 strain growth inhibition, stronger effect = higher value. The method, boiled down: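 In this whole-cell yeast screen, a strain with altered DNA damage repair is challenged with compound, and its growth is measured against matched vehicle-treated controls.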

Setting [7] is: at 5.0 µM (retest, dose inferred, filed as 0.5).
The mark [8] stands for this setting: at 50.0 µM (retest, dose inferred, filed as 5.0).

About 79,000 compounds went through this panel and 15% of them were active in at least one assay; those are over-represented in the sample as a whole. Unmarked numbers belong to inactive results. Calls of active or inactive are those of the source. Rule as the data show it: active = growth inhibition above about 70%; inactive = the rest.

On to `CC1(c2cccs2)C(C#N)(C#N)C1(C#N)C#N`, for which the growth inhibition in test [1] (setting [7]) is 17%; in test [1] (setting [8]) it was 42%; in test [1] (at 50.0 µM), 92.8% (active); in test [2] (setting [7]), 9%; in test [2] (setting [8]), 44%; in test [2] (at 50.0 µM) it was 95.8% (active). The growth inhibition in test [3] (setting [7]) is 17%; in test [3] (setting [8]) it was 39%; in test [3] (at 50.0 µM) it was 96% (active); in test [4] (setting [7]) it was -5%; in test [4] (setting [8]) it was 30%; in test [4] (at 50.0 µM), 98.4% (active). The growth inhibition is -4% in test [5] (setting [7]); 36% in test [5] (setting [8]); 95.5% (active) in test [5] (at 50.0 µM); 9% in test [6] (setting [7]); 47% in test [6] (setting [8]); 98.5% (active) in test [6] (at 50.0 µM).

As to `NC(=S)Nc1cccc(C(F)(F)F)c1`, the growth inhibition was -14% in test [1] (setting [7]); 92% (active) in test [1] (setting [8]); 99.2% (active) in test [1] (at 50.0 µM); -20% in test [2] (setting [7]); 95% (active) in test [2] (setting [8]); 99.2% (active) in test [2] (at 50.0 µM). Besides, the growth inhibition was -10% in test [3] (setting [7]); 92% (active) in test [3] (setting [8]); 99.2% (active) in test [3] (at 50.0 µM); -45% in test [4] (setting [7]); 92% (active) in test [4] (setting [8]); 98.9% (active) in test [4] (at 50.0 µM). For the same molecule, the growth inhibition in test [5] (setting [7]) was -24%; in test [5] (setting [8]), 94% (active); in test [5] (at 50.0 µM), 98.9% (active); in test [6] (setting [7]), -19%; in test [6] (setting [8]) it was 93% (active); in test [6] (at 50.0 µM), 98.9% (active).

As to `CC(C)c1ccc(O)c(Cc2cc(C(C)C)ccc2O)c1`, the growth inhibition in test [1] (setting [7]) is 42%; in test [1] (setting [8]), 98% (active); in test [1] (at 50.0 µM), 98.2% (active); in test [2] (setting [7]), 23%; in test [2] (setting [8]) it was 98% (active); in test [2] (at 50.0 µM) it was 98.3% (active). The growth inhibition in test [3] (setting [7]) is 20%; in test [3] (setting [8]) it was 99% (active); in test [3] (at 50.0 µM) it was 96.7% (active); in test [4] (setting [7]), 20%; in test [4] (setting [8]), 98% (active); in test [4] (at 50.0 µM), 97.1% (active). In addition, the growth inhibition in test [5] (setting [7]) is 20%; in test [5] (setting [8]), 99% (active); in test [5] (at 50.0 µM), 98.6% (active); in test [6] (setting [7]), 64%; in test [6] (setting [8]), 98% (active); in test [6] (at 50.0 µM), 97.5% (active).

As for `CCOc1ccc2c(c1)n([O-])c1cc(Br)ccc1[n+]2=O`, the growth inhibition in test [1] (setting [7]) was 95% (active); in test [1] (setting [8]), 93% (active); in test [1] (at 50.0 µM), 22.4%; in test [2] (setting [7]), 49%; in test [2] (setting [8]), 85% (active); in test [2] (at 50.0 µM), 86.3% (active). The growth inhibition was 72% (active) in test [3] (setting [7]); 95% (active) in test [3] (setting [8]); 88.2% (active) in test [3] (at 50.0 µM); 35% in test [4] (setting [7]); 90% (active) in test [4] (setting [8]); 49% in test [4] (at 50.0 µM). The growth inhibition is 33% in test [5] (setting [7]); 92% (active) in test [5] (setting [8]); 78.6% (active) in test [5] (at 50.0 µM); 91% (active) in test [6] (setting [7]); 93% (active) in test [6] (setting [8]); 85.8% (active) in test [6] (at 50.0 µM).

As to `CCOC(=O)C1=C(C)NC(C)=C(C(=O)OCC)C1c1ccc([N+](=O)[O-])s1`, the growth inhibition in test [1] (setting [7]) was 61%; in test [1] (setting [8]), 98% (active); in test [1] (at 50.0 µM) it was 91.3% (active); in test [2] (setting [7]), 35%; in test [2] (setting [8]), 98% (active); in test [2] (at 50.0 µM), 93.2% (active). In addition, the growth inhibition was 49% in test [3] (setting [7]); 95% (active) in test [3] (setting [8]); 93.2% (active) in test [3] (at 50.0 µM); 29% in test [4] (setting [7]); 77% (active) in test [4] (setting [8]); 91.7% (active) in test [4] (at 50.0 µM). For the same molecule, the growth inhibition was 40% in test [5] (setting [7]); 83% (active) in test [5] (setting [8]); 93.2% (active) in test [5] (at 50.0 µM); 65% in test [6] (setting [7]); 98% (active) in test [6] (setting [8]); 91.6% (active) in test [6] (at 50.0 µM).

Regarding `NCCOB1c2ccccc2Cc2ccccc21`, the growth inhibition in test [1] (setting [7]) is 2%; in test [1] (setting [8]), 98% (active); in test [1] (at 50.0 µM) it was 45.6%; in test [2] (setting [7]), 6%; in test [2] (setting [8]), 99% (active); in test [2] (at 50.0 µM), 98.7% (active). In addition, the growth inhibition is -3% in test [3] (setting [7]); 99% (active) in test [3] (setting [8]); -3.8% in test [3] (at 50.0 µM); -2% in test [4] (setting [7]); 99% (active) in test [4] (setting [8]); 99% (active) in test [4] (at 50.0 µM). For the same molecule, the growth inhibition in test [5] (setting [7]) is 1%; in test [5] (setting [8]), 98% (active); in test [5] (at 50.0 µM) it was 99.1% (active); in test [6] (setting [7]), 0%; in test [6] (setting [8]), 99% (active); in test [6] (at 50.0 µM), 99% (active).

With `CCCCCCCCCCCCCCCCCCOC(=O)C(N)Cc1ccccc1` (stereo not given), the growth inhibition in test [1] (setting [7]) is -1%; in test [1] (setting [8]), -9%; in test [1] (at 50.0 µM), -7.3%; in test [2] (setting [7]), -2%; in test [2] (setting [8]), -5%; in test [2] (at 50.0 µM), 10.1%. Besides, the growth inhibition in test [3] (setting [7]) is 0%; in test [3] (setting [8]) it was -6%; in test [3] (at 50.0 µM), 11.1%; in test [4] (setting [7]) it was -6%; in test [4] (setting [8]), -4%; in test [4] (at 50.0 µM), -7.75%. In addition, the growth inhibition in test [5] (setting [7]) was -2%; in test [5] (setting [8]), -3%; in test [5] (at 50.0 µM) it was -5.85%; in test [6] (setting [7]), -3%; in test [6] (setting [8]), -8%; in test [6] (at 50.0 µM), 5.5%.

With `COc1ccc(S(=O)(=O)O)cc1-n1nc(C(=O)Nc2ccccc2)n[n+]1-c1cc(S(=O)(=O)[O-])ccc1OC`, the growth inhibition in test [1] (setting [7]) is 2%; in test [1] (setting [8]) it was 9%; in test [1] (at 50.0 µM) it was 19.1%; in test [2] (setting [7]), 1%; in test [2] (setting [8]), 3%; in test [2] (at 50.0 µM), 39.8%. Moreover, the growth inhibition was 10% in test [3] (setting [7]); 4% in test [3] (setting [8]); 22% in test [3] (at 50.0 µM); 0% in test [4] (setting [7]); 2% in test [4] (setting [8]); 0.4% in test [4] (at 50.0 µM). Further, the growth inhibition in test [5] (setting [7]) was -3%; in test [5] (setting [8]), 2%; in test [5] (at 50.0 µM) it was -10.6%; in test [6] (setting [7]), 1%; in test [6] (setting [8]), -61%; in test [6] (at 50.0 µM) it was 63.9%.

Consider `C=C(C)CCC(=C)C`, for which the growth inhibition was 22% in test [1] (setting [7]); 91% (active) in test [1] (setting [8]); 48.7% in test [1] (at 50.0 µM); 3% in test [2] (setting [7]); 47% in test [2] (setting [8]); 14.1% in test [2] (at 50.0 µM). The growth inhibition in test [3] (setting [7]) is 11%; in test [3] (setting [8]) it was 63%; in test [3] (at 50.0 µM) it was 42.4%; in test [4] (setting [7]), -4%; in test [4] (setting [8]), 26%; in test [4] (at 50.0 µM), 29.8%. Besides, the growth inhibition in test [5] (setting [7]) was -2%; in test [5] (setting [8]) it was 2%; in test [5] (at 50.0 µM), -35.2%; in test [6] (setting [7]), 16%; in test [6] (setting [8]), 64%; in test [6] (at 50.0 µM), 42%.

For `CCC(COS(=O)(=O)c1ccc(C)cc1)(COS(=O)(=O)c1ccc(C)cc1)COS(=O)(=O)c1ccc(C)cc1`, the growth inhibition was 3% in test [1] (setting [7]); 0% in test [1] (setting [8]); 13.7% in test [1] (at 50.0 µM); -3% in test [2] (setting [7]); 0% in test [2] (setting [8]); 4.35% in test [2] (at 50.0 µM). Moreover, the growth inhibition in test [3] (setting [7]) was -17%; in test [3] (setting [8]) it was -38%; in test [3] (at 50.0 µM) it was 42%; in test [4] (setting [7]), 3%; in test [4] (setting [8]), 14%; in test [4] (at 50.0 µM) it was 57.9%. The growth inhibition in test [5] (setting [7]) is 3%; in test [5] (setting [8]), 10%; in test [5] (at 50.0 µM), 21.6%; in test [6] (setting [7]), -35%; in test [6] (setting [8]) it was -40%; in test [6] (at 50.0 µM) it was 25.8%.
